# Assay results taken from ChEMBL document CHEMBL1157539, “Thousands of chemical starting points for antimalarial lead identification” (Nature, 2010).
# System: HepG2
# Experiment: GSK_TCMDC: Percent inhibition of human HepG2 cell line. Test compounds present at 10uM.
# Assay type: functional
row,SMILES,Inhibition [%]
1,O=C(NC1CCCCC1)N(Cc1cccc(-c2ccc(CNCc3ccc4c(c3)OCO4)cc2)c1)C1CCN(Cc2ccccc2)CC1.O=C(O)C(F)(F)F,13
2,CCn1c(-c2nonc2N)nc2cnc(Oc3cccc(NC(=O)c4ccc(OCCN5CCCCC5)cc4)c3)cc21,16
3,O=C(Nc1cccc(-c2cccc(-c3nc4ccccc4[nH]3)c2)c1)Nc1ccc(F)c(F)c1F,78
4,COc1ccc(-c2ccc(NC(=O)c3cccc(Cl)c3)cc2)cc1CNC(C)C.O=C(O)C(F)(F)F,26
5,Cl.O=C(Nc1ccc2nccc(N3CCN4CCC[C@H]4C3)c2c1)c1ccc(Cl)c(Cl)c1,18
6,Cc1[nH]c(C)c(-c2ccc(OCc3ccc(F)cc3)cc2)c(=O)c1Br,16
7,Cc1cc(Nc2cccc(C#N)c2)nc(Nc2ccccc2C)n1,10
8,Cl.Clc1ccc2c(NCCCCCCCCNc3ccnc4cc(Cl)ccc34)ccnc2c1,2
9,Cc1[nH]c(C)c(-c2ccc(-c3ccccc3F)nc2)c(=O)c1Cl,7
10,O=C(Nc1cccc(CN2CCN(C(=O)c3cccc(F)c3)CC2)c1)c1cccs1.O=C(O)C(F)(F)F,17
11,CC(C)(C)c1ccc(NC(=O)c2ccc(CN3CCCN(Cc4cccc(Cl)c4)CC3)cc2)cc1.O=C(O)C(F)(F)F,43
12,O=C(/C=C/c1ccc(Cl)c(Cl)c1)N1CCC(CCCN2CCC(c3c[nH]c4ccc(O)cc34)CC2)CC1,60
13,Cc1cccc2nc(-c3cccc(-c4cccc(C(=O)NCCc5cn(C)cn5)c4)c3)[nH]c12,12
14,CC(C)Cc1cnc2nc(N)nc(N)c2c1.Cl,66
15,Cl.Oc1ccc(CCNc2nc(NCCCOc3ccccc3-c3ccc(C(F)(F)F)cc3)nc(N3CCNCC3)n2)cc1,64
16,COc1cc(NCCCNC(=O)c2cc3c(Cl)cc(Cl)cc3[nH]2)nc2ccccc12,96
17,Cc1cccc(C=NN=c2cc(C)[nH]c3ccc(F)cc23)n1,1
18,Cl.N#Cc1ccc2c(c1)CCN(CCC1CCC(NC(=O)c3cc4ccc(Br)cc4[nH]3)CC1)C2 (stereo not given),12
19,Cc1cc(-c2nc3ccc(C(=O)NCc4ccccc4)cc3n2C2CCN(C(=O)c3ccc(-c4ccccc4)cc3)CC2)ccn1,36
20,O=C(Nc1cccc(-c2cccc(-c3nc4cc(C(F)(F)F)ccc4[nH]3)c2)c1)c1ccoc1,32

row,SMILES,Inhibition [%]
1,COc1cc(NC(=O)c2cc([N+](=O)[O-])ccc2NC(=O)CNC2CCCCC2C)cc(OC)c1 (stereo not given),0
2,CCCc1cc(Cc2cnc(N)nc2N)cc(CCC)c1OCCCCC(=O)O,18
3,Cc1cc(C=C(P(=O)(OC(C)C)OC(C)C)P(=O)(OC(C)C)OC(C)C)c2ccccc2c1O,15
4,NCCCCNc1cc(-c2ccnc(Nc3cccc(Cl)c3)n2)ccn1,46
5,COc1cc2nc(N3CCC(CNC(=O)c4cccc5cccnc45)CC3)nc(N)c2cc1OC,34
6,N=C(/N=C(/NCCCCCCN/C(=N\C(=N)Nc1ccc(Cl)cc1)N1CCCCC1)N1CCCCC1)Nc1ccc(Cl)cc1,0
7,COc1ccc2c(N/N=C/c3cccc([N+](=O)[O-])c3)ccnc2c1,0
8,CCCCOc1c(CCNCCCCNCCc2cc(F)c3ccccc3c2OCCCC)cc(F)c2ccccc12.CS(=O)(=O)O,97
9,Cl.Oc1ccc(Nc2nc(NCC3CCCO3)c3ccccc3n2)cc1 (stereo not given),7
10,CN1CCN(c2ccnc3ccc(NC(=O)Nc4cccc5ccccc45)cc23)CC1,0
11,O=C(Nc1cccc(CN2CCCN(Cc3ccc(O)cc3)CC2)c1)c1ccc(Cl)c(Cl)c1.O=C(O)C(F)(F)F,22
12,CC(=O)Nc1ccc(OCCN(Cc2ccccc2OC(F)(F)F)c2ccc(C(F)(F)F)c(C#N)c2)c(Cl)c1,8
13,O=C(Nc1ccc(C(F)(F)F)cc1)Nc1cccc([N+](=O)[O-])c1,20
14,COc1ccc(CNC2CCN(C)CC2)cc1-c1ccc(S(=O)(=O)NCc2ccccc2)s1.O=C(O)C(F)(F)F,62
15,COCCn1c(C)nc2ccccc2c1=O,0
16,COc1ccc(CCN2CCC(NCc3cccc(N(C)C)c3)CC2)cc1,18
17,CCCN(CCC)CCCN(CCCN(CCC)CCC)c1cc(C)nc(Nc2ccc(Cl)cc2)n1.Cl,34
18,CCOC(=O)c1sc(C(C)Nc2ccccc2)nc1-c1ccccc1 (stereo not given),0
19,CCc1cccc(-n2c(=O)c3cccnc3n2CC(=O)NC2CCCC2)c1,2
20,COc1ccccc1N(C)CCNc1cc(C)nc(Nc2ccccc2)n1,10
